From PubChem BioAssay AID493185 (National Center for Advancing Translational Sciences (NCATS), 2011)
The source made the active and inactive calls. A call without a number means that no potency is given here. The call rests on the fitted dose curve; in most records, active means well fitted activation curve with a large enough effect; inconclusive means small, poorly fitted or top-dose-only effect; inactive means no such curve, though single readings can be large or run the other way.

Assay: Counterscreen for Identifying a Potential Treatment of Ataxia-Telangiectasia: Hit Validation
In short: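 Cell-free AlphaLISA counterscreen: compounds (up to 76.7 uM final) in PBS with detection mix of anti-pKAP1 and anti-KAP1 antibodies on donor/acceptor beads plus lysis buffer, incubated 6 hr at 25C before AlphaScreen read.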
Potency means the concentration at half of the fitted maximal effect.

| SMILES | Potency |
| --- | --- |
| CCN(CC)c1ccc2cc(-c3nc4ccccc4[nH]3)c(=O)oc2c1 | 4.63 µM (active) |
| CC1CC(C)CN(C(=O)COC(=O)c2c[nH]c3ccccc23)C1 (configuration not stated) | inactive |
| COC(=O)CCc1c(C)c(C(=O)c2cc(OC)c(OC)c(OC)c2)c2ccccn12 | inactive |
| O=C(c1ccc(F)cc1)N1CCC(c2ccccc2)C1 (configuration not stated) | inactive |
| OC(COC(c1ccc(F)cc1)c1ccc(F)cc1)CN1CCCC1 (configuration not stated) | inactive |
| CN(Cc1ccccc1)C(=O)c1cccc(N2C(=O)C3CC=CCC3C2=O)c1 (configuration not stated) | inactive |
| CCOC(=O)NC(C(Cl)(Cl)Cl)S(=O)(=O)c1ccccc1 (configuration not stated) | inactive |
| O=C(NCCCN1CCOCC1)c1ccc2c(c1)N(Cc1cccc(F)c1)C(=O)c1ccccc1S2 | inactive |
| CC(=O)Nc1ccc(NC(=O)CSc2nnnn2-c2ccc(F)cc2)cc1 | inactive |
| Cc1ccc(NC(=O)CSc2nnc([C@H](C)NC(=O)OC(C)(C)C)o2)c(C)c1 | inactive |
| COc1ccc2nc(NCCCNC(=O)c3cc(OC)c(OC)c(OC)c3)c(C#N)cc2c1 | 29.2 µM (active) |
| COc1ccc(C(=O)CSc2nc3ncccc3[nH]2)cc1OC | inactive |
| CCOC(=O)Cc1csc(NC(=O)CSc2nnc(C(C)C)n2C)n1 | inactive |
| C=C1CCC[C@]2(C)C[C@H]3OC(=O)C(CN4CCCCC4CO)[C@H]3CC12 (some centres not stated) | inactive |
| C/C(CCC1CC(C)OC1=O)=N\NC(N)=S (configuration not stated) | inactive |
| CNC(=S)N/N=C/c1ccc2c(c1)OCCO2 | inactive |
| CCC(Oc1ccccc1)C(=O)N(C)CC(=O)N(CC(C)C)c1c(N)n(CC(C)C)c(=O)[nH]c1=O (configuration not stated) | inactive |
